Values joined by “and” are separate entries in the source; they are usually repeats but may differ in a detail not shown here. Equal entries are not always repeated. Structures can show the parent of a compound that is named as a salt.
Legend:
Assay in all cases: cell viability relative to vehicle control; higher = less cytotoxic
Conditions in all cases: 10 µM
[1] = tested on: K562
Outline: (§1)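 CRISPR-edited SRSF2 P95 mutant and isogenic wild-type clones of four leukaemia lines were screened against Selleck bioactive, kinase and epigenetic probe libraries, with identity-inconsistent compounds removed. Compounds were acoustically dispensed into 384-well plates at a single 10 µM dose, with 2000 cells in 50 µL medium per well. After 48 h, supernatant was removed and CellTiter-Glo luminescence was read. Viability was expressed as percent of the on-plate DMSO vehicle control, analysed in Genedata Screener.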

[2] = tested on: MARIMO
Outline: as §1

[3] = tested on: MOLM14
Outline: as §1

[4] = tested on: OCI-AML2
Outline: as §1

Row | Compound | cell viability ([1]; SRSF2 genotype: SRSF2 P95H/wt) | cell viability ([1]; SRSF2 genotype: SRSF2 wt/wt) [%] | cell viability ([2]; SRSF2 genotype: SRSF2 P95H/wt) [%] | cell viability ([2]; SRSF2 genotype: SRSF2 wt/wt) [%] | cell viability ([3]; SRSF2 genotype: SRSF2 P95H/wt) [%] | cell viability ([3]; SRSF2 genotype: SRSF2 wt/wt) [%] | cell viability ([4]; SRSF2 genotype: P95H/wt) [%] | cell viability ([4]; SRSF2 genotype: wt/wt) [%]
1 | O=C1NC(=O)/C(=C/c2ccc3nccc(-c4ccncc4)c3c2)S1 | 62.8% and 84% | 69.7 | 54.6 | 50.5 | 40.1 | 42 | 25.4 | 28.8
2 | CCCc1cc2c(N3CCN(C4=NCC(C)(C)S4)CC3)ncnc2s1 [MI-2 (Menin-MLL inhibitor)] | 73.4% and 74.9% | 71.4 | 62.1 | 57.1 | 76.2 | 84.1 | 45.1 | 53.3
3 | CN1C(C(=O)Nc2ccccn2)=C(O)c2ccccc2S1(=O)=O [Piroxicam (Feldene)] | 99.5% and 103% | 100 | 97.3 | 106 | 97.6 | 105 | 104 | 105
4 | O=P(O)(O)Oc1cccc2ccccc12 [1-Naphthyl phosphate potassium salt] | 104% and 95% | 97.8 | 87.5 | 107 | 91.7 | 104 | 83.9 | 91.1
5 | CC(=O)c1ccccc1O [2'-Hydroxyacetophenone] | 101% and 100% | 99.4 | 99.1 | 96.6 | 105 | 101 | 102 | 105
6 | Cc1cc(C(=O)O)n[nH]1 | 108% and 101% | 103 | 104 | 111 | 96.4 | 111 | 101 | 104
7 | COc1ccc(Cl)cc1C(=O)NCCc1ccc(S(=O)(=O)NC(=O)NC2CCCCC2)cc1 [Glyburide (Glibenclamide)] | 107% and 98.6% | 110 | 106 | 120 | 108 | 103 | 98.8 | 104
8 | O=C(Nc1cc2cc[nH]c2cn1)c1ccccc1 | 45.9% and 44.5% | 43 | 43.3 | 45.8 | 49.3 | 51.1 | 38.6 | 39.3
9 | C[C@@H]1CC(=O)c2c(ccc3c2C(=O)c2cccc(O)c2C3=O)C1 | 77.9% and 93.8% | 94.6 | 67.6 | 57.6 | 53.9 | 68.5 | 43.4 | 43.6
10 | CC1OC(OC2C(CO)OC(OCC3OC(OC(=O)C45CCC(C)(C)CC4C4=CCC6C7(C)CCC(OC8OCC(O)C(O)C8OC8OC(C)C(O)C(O)C8O)C(C)(CO)C7CCC6(C)C4(C)CC5)C(O)C(O)C3O)C(O)C2O)C(O)C(O)C1O (stereo unspecified) [Hederacoside C] | 101% and 93% | 95.3 | 96.9 | 101 | 97.3 | 98 | 93.5 | 106
11 | O=C(O)C1=C(CSc2nnnn2CS(=O)(=O)O)CS[C@@H]2[C@H](NC(=O)[C@H](O)c3ccccc3)C(=O)N12 [Cefonicid sodium] | 103% | 102 | 97.2 | 108 | 96.3 | 105 | 103 | 113
12 | Cc1cc(Nc2cc(CN3CCOCC3)c3nc(C)c(Cc4ccc(Cl)cc4F)n3n2)n[nH]1 | 88.8% and 88% | 84 | 73.1 | 110 | 19.7 | 16.5 | 34.7 | 53
13 | COc1cc2ncnc(Nc3ccc(Oc4ccccc4)cc3C)c2cc1OC | 68% and 80.2% | 79.3 | 81.1 | 66 | 37.5 | 29.9 | 45.6 | 43
14 | O=C(NNc1nc2cc(F)ccc2n2cccc12)c1cnccn1 | 24.8% and 29.5% | 12.5 | 12.6 | 15.3 | 4.38 | 1.25 | 12.4 | 10.5
15 | CCCCCCCN(CC)CCCC(O)c1ccc(NS(C)(=O)=O)cc1 (stereo unspecified) [Ibutilide fumarate] | 87.6% and 106% | 93.2 | 91.6 | 107 | 97.9 | 103 | 97.9 | 96.4
16 | OC[C@H]1O[C@@](CO)(O[C@H]2O[C@H](CO)[C@@H](O)[C@H](O)[C@H]2O)[C@@H](O[C@H]2O[C@H](CO)[C@@H](O)[C@H](O)[C@H]2O)[C@@H]1O [D-(+)-Melezitose] | 100% | 97.6 | 105 | 115 | 98.5 | 107 | 95.1 | 95.5
17 | O=Cc1ccc(O)c(O)c1 [3,4-Dihydroxybenzaldehyde] | 95.8% and 92.8% | 93.7 | 77.4 | 91.9 | 91.3 | 99.4 | 88.9 | 92.4
18 | CCN1CCCC1CNC(=O)c1cc(S(=O)(=O)CC)c(N)cc1OC (stereo unspecified) [Amisulpride] | 104% and 101% | 105 | 102 | 107 | 109 | 108 | 109 | 110
19 | CCCC(CCC)C(=O)O [Valproic acid] | 95.5% and 98.3% | 106 | 103 | 100 | 102 | 102 | 102 | 95.7
20 | CN(C)c1ccc(C(=C2C=CC(=[N+](C)C)C=C2)c2ccc(N(C)C)cc2)cc1 [Crystal violet] | 0.3% and 0.45% | 1.14 | 0.76 | 1.04 | 0.09 | 0.09 | 0.06 | 0.11
21 | CCN(CC)CCNC(=O)c1c(C)[nH]c(/C=C2\C(=O)Nc3ccc(F)cc32)c1C [Sunitinib] | 22.8% and 26.6% | 17.6 | 23.4 | 23.4 | 0.2 | 0.37 | 0.48 | 2.85

Row | Compound | cell viability ([1]; SRSF2 genotype: SRSF2 P95H/wt) | cell viability ([1]; SRSF2 genotype: SRSF2 wt/wt) [%] | cell viability ([2]; SRSF2 genotype: SRSF2 P95H/wt) [%] | cell viability ([2]; SRSF2 genotype: SRSF2 wt/wt) [%] | cell viability ([3]; SRSF2 genotype: SRSF2 P95H/wt) [%] | cell viability ([3]; SRSF2 genotype: SRSF2 wt/wt) [%] | cell viability ([4]; SRSF2 genotype: P95H/wt) [%] | cell viability ([4]; SRSF2 genotype: wt/wt) [%]
22 | CN(CCNCc1cn(Cc2ccc(Cl)cc2)nn1)CCNc1ccnc2cc(Cl)ccc12 | 2.31% and 5.3% | 6.48 | 28.8 | 34.4 | 2.79 | 0.55 | 0.39 | 0.68
23 | NC1(Cc2ccc(Cl)cc2)CCN(c2ncnc3[nH]ccc23)CC1 | 55.4% and 60.1% | 50.8 | 36.5 | 35.1 | 17.7 | 17 | 35.3 | 30.9
24 | O=C(O)c1ccc(C=C2SC(=S)N(c3cccc(C(F)(F)F)c3)C2=O)cc1 | 94.1% and 97.2% | 95.1 | 94.3 | 105 | 90.2 | 99.7 | 95.5 | 97.9
25 | Cc1cc(C)nc(NS(=O)(=O)c2ccc(N)cc2)n1 [Sulfamethazine] | 108% and 111% | 108 | 105 | 109 | 110 | 110 | 119 | 96.2
26 | COc1cc2oc(-c3ccc(O)cc3)cc(=O)c2c(O)c1[C@@H]1O[C@H](CO)[C@@H](O)[C@H](O)[C@H]1O[C@@H]1O[C@H](CO)[C@@H](O)[C@H](O)[C@H]1O [Spinosin] | 106% | 104 | 106 | 101 | 106 | 104 | 99.2 | 100
27 | O=c1n(CCCN2CCN(c3cccc(Cl)c3)CC2)nc2ccccn12 [Trazodone hydrochloride (Desyrel)] | 102% and 99.9% | 103 | 105 | 109 | 106 | 102 | 106 | 104
28 | CC(C)(C)C1CCC(CC2=C(O)c3ccccc3C(=O)C2=O)CC1 (stereo unspecified) [Buparvaquone] | 76.6% and 81.5% | 77 | 84.1 | 101 | 63.2 | 42.9 | 80.4 | 75.3
29 | Fc1ccc([C@@H]2CCNC[C@H]2COc2ccc3c(c2)OCO3)cc1 [Paroxetine mesylate] | 34.1% and 53.1% | 49.5 | 39 | 35.6 | 33.4 | 38.1 | 28.7 | 39.2
30 | Clc1ccc(NN=C(c2ccccc2)c2ccccn2)nc1 | 17.9% and 15.3% | 20 | 3.72 | 0.76 | 1.65 | 0.71 | 5.44 | 3.14
31 | CC1(C)C2CCC1(C)C(O)C2 (single isomer, unassigned; (+)) [(+)-Borneol] | 96.5% and 99.3% | 105 | 100 | 106 | 101 | 103 | 101 | 98
32 | CNC(=O)Nc1ccc(-c2nc(N3CC4CCC(C3)O4)c3cnn(C4CCC5(CC4)OCCO5)c3n2)cc1 | 40.7% and 42.8% | 34.4 | 57.6 | 45 | 36 | 28.1 | 29 | 28.7
33 | CC(C)=CCc1cc2c(cc1O)oc(=O)c1c3ccc(O)cc3oc21 [Psoralidin] | 98.2% and 95.7% | 95.2 | 98 | 106 | 115 | 107 | 98 | 98.9
34 | COc1cc(C2Oc3ccc(C4Oc5cc(O)cc(O)c5C(=O)C4O)cc3OC2CO)ccc1O (stereo unspecified) [Isosilybin] | 92.6% and 89.8% | 85.4 | 99 | 106 | 104 | 98.9 | 96.8 | 95.3
35 | CC(=O)O[C@H]1CC/C(C)=C/CC/C(C)=C/C[C@]2(C(C)C)CC[C@@]1(C)O2 [Incensole acetate] | 85.8% and 85.7% | 91.2 | 85.1 | 89.2 | 68.8 | 67.7 | 84.1 | 85.2
36 | COCCOc1cnc2ccn([C@H](C)c3nnc4c(F)cc(-c5cnn(C)c5)cn34)c(=O)c2c1 | 86.5% and 87.1% | 85.7 | 86.8 | 94.3 | 96.7 | 93.5 | 82 | 85.9
37 | COc1ccc(COc2ccc(CC#N)cc2)cc1 | 103% | 97.9 | 96.4 | 108 | 114 | 110 | 96.3 | 82.9
38 | C[C@H](CCC(=O)O)[C@H]1CC[C@H]2[C@@H]3[C@H](O)C[C@@H]4C[C@H](O)CC[C@]4(C)[C@H]3C[C@H](O)[C@]12C [Cholic acid] | 94.2% and 93.3% | 100 | 91.6 | 98 | 98.9 | 97.6 | 98.5 | 98.9
39 | c1cc(CN2CCCNCCNCCCNCC2)ccc1CN1CCCNCCNCCCNCC1 [Plerixafor] | 93.9% and 99.1% | 99.1 | 96.2 | 100 | 94.8 | 94.7 | 103 | 96.9
40 | CC(=O)O[C@]1(C(C)=O)CC[C@H]2[C@@H]3C=C(Cl)C4=CC(=O)[C@@H]5C[C@@H]5[C@]4(C)[C@H]3CC[C@@]21C [Cyproterone acetate] | 87.2% and 85.8% | 84.7 | 66.1 | 71.6 | 86.2 | 93.3 | 75 | 77.4
41 | CC(C)[C@H](NC(=O)[C@H](CC(=O)O)NC(=O)[C@H](CCCCN)NC(=O)[C@@H](N)CCCN=C(N)N)C(=O)N[C@@H](Cc1ccc(O)cc1)C(=O)O [Thymopentin] | 92.2% and 89.2% | 87 | 86.4 | 94.6 | 95.8 | 91.6 | 77.9 | 89.5
42 | N/C(=N\N=C\c1ccc(Cl)cc1)N/N=C/c1ccc(Cl)cc1 [Robenidine Hydrochoride] | 70.9% and 65.6% | 67.4 | 65.7 | 67.8 | 59.2 | 65.9 | 60.2 | 73.3

Source: the supplement of paper PMC10981050
